HCMV inh = inhibitors of human cytomegalovirus. HFF cells, HCMV-luciferase reporter, 72 h; stronger effect = lower value. activity change, negative = inhibition, % at 57.5 µM. hit rate 4.5% among 410,000. AID 1259415; in the data active = activity change below about -60%; inconclusive = no clear call, values can overlap the other calls; inactive = above about -39%; note: % is set by controls: 0 for no effect and ±100 for the full control effect
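Two compound doses tested in HFFs infected with HCMV-luciferase, MOI 1 PFU/cell, 72 h at 37C. Lysate luminescence read with OneGlo; data normalized against buffer-only and 10uM Salinomycin inhibitor controls.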
Cycloheximide cs = affects cycloheximide protein synthesis inhibition readout, counter-screen. cell reporter, cycloheximide protein synthesis inhibition counterscreen. max response, %. hit rate 12% among 300,000. AID 2314; in the data active = max response mostly above about 13%, no sharp cut-off; inactive = mostly below about 14%; note: read at 38.3 µM for the half of the compounds with a filed dose; 0% is about no effect
Pf growth 96h = inhibits malaria parasite growth, 96 h. P. falciparum luciferase reporter growth, 96 h. Potency, µM (highest dose often 28.7 µM), inactives show at the highest dose activity change, negative = inhibition, usual class: inhibitors. hit rate 6.9% among 320,000; note: potency is the fitted concentration of half-maximal effect; % is set by controls: 0 for no effect and ±100 for the full control effect
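P. falciparum expressing integrated firefly luciferase, in erythrocytes at 2% hematocrit, 0.05% parasitemia, incubated with compounds 96 h at 37 C, 5% CO2. Growth inhibition read as loss of luminescence; two-generation exposure targets delayed-death apicoplast inhibitors.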
Shiga inhibitor = inhibitors of Shiga toxin in Vero cells; Vero cells, Shiga toxin protein synthesis inhibition reporter; inhibition, % at 38.7 µM; hit rate 9.2% among 290,000; AID 2315; in the data active = inhibition mostly above about 28%, no sharp cut-off; inactive = mostly below about 43%; note: 0% is about no effect
Pf growth 48h = P. falciparum growth inhibition at 48 hours (one generation); Potency, µM (top dose mostly 28.7 µM), without a hit: at the highest dose activity change, negative = inhibition, actives largely listed as inhibitors; hit rate 5.9% among 310,000; P. falciparum luciferase growth in erythrocytes, 48 h; note: potency is the fitted concentration of half-maximal effect; % is set by controls: 0 for no effect and ±100 for the full control effect
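Compounds are pin-transferred into medium, infected erythrocytes (2% hematocrit, 0.1% parasitemia final) are added, and plates sit one parasite generation at 37 C in 5% CO2. Detection reagent is then added and luminescence measured.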
* hit, by the source's call; ? = inconclusive; . = no result given. Sampled rows, rich in hits. Any-hit rate of the full collection: about 20%. Unless noted, calls come from the whole dose curve; as a rule, active = well fitted inhibition curve with a large enough effect; inconclusive = small, poorly fitted or top-dose-only effect, or another doubt; inactive = no such curve, though single readings can be large or run the other way.

SMILES | HCMV inh | Cycloheximide cs | Pf growth 96h | Shiga inhibitor | Pf growth 48h
O=C(OCc1cc(=O)n2c3c(sc2n1)CCCC3)c1cccc(NC(=O)c2ccccc2F)c1 | 6 | . | . | . | .
CCc1cc2c(-c3ccccc3)cc(=O)oc2cc1OC(C)C(=O)NCC1CCC(C(=O)O)CC1 (configuration not stated) | -19 | -1 | 9.3µM* | 17 | ?
NS(=O)(=O)c1ccc(CCNC(=O)CCCCCn2c(=S)[nH]c3ccc(Br)cc3c2=O)cc1 | -28 | -1 | 29% | -10 | ?
Cc1sc2nc(-c3ccco3)oc(=O)c2c1C | 60 | 14 | . | -11 | 12%
CCN(C(=O)c1c(C)cc(=O)oc1C)c1ccc2c(c1)OCO2 | 23 | -2 | 40% | -4 | 36%
COc1cccc(OC)c1NC(=O)C1CCCN1C(=O)Nc1ccccc1Cl (configuration not stated) | 6 | -3 | 12% | 15 | 4%
C/C(=N\Nc1nc(C)cc(-c2ccccc2)n1)c1ccccc1 | ? | 17* | 328% | 16 | ?
CCc1cc2ccc(OC)cc2nc1SCC(=O)N1CCN(C(=O)c2ccco2)CC1 | 0 | -2 | ? | -1 | ?
COc1ccc(-c2[nH]ncc2CN(C)C(C)c2cccs2)c(F)c1 (configuration not stated) | -34 | -2 | 12µM* | -8 | -21%
O=C(CSc1nc(O)c(Cc2ccccc2)c(=O)n1-c1ccccc1)N1CCOCC1 | 19 | 2 | -11% | 1 | .
COc1ccc(N2C(=O)C3CCCN3C2c2ccc(F)cc2)cc1Cl (configuration not stated) | 14 | 0 | ? | -6 | ?
O=C(CSCCO)Nc1cccc([N+](=O)[O-])c1 | -7 | 10 | -34% | -15 | 16%
COc1ccc(C[C@@H]2c3cc(O)c(OC)cc3CCN2C)cc1O | 14 | -4 | -18% | -17 | 12%
COc1ccc(CCC(=O)N2CCCC(Nc3ccc(OC)cc3)C2)cc1 (configuration not stated) | -34 | -3 | ? | -4 | 0%
CC(C)N(Cc1ccccc1)C(=O)COc1ccccc1 | 9 | -1 | ? | -4 | -5%
COc1ccc(NC(=S)NC(NC(=O)c2cccc3ccccc23)C(Cl)(Cl)Cl)c([N+](=O)[O-])c1 (configuration not stated) | -17 | -2 | 1.5µM* | -6 | .
Cc1ccc(NC(=O)COC(=O)c2nn(C)cc2Cl)cc1 | -6 | 15 | 17% | 32 | 28%
C=CCOC(=O)C1=C[C@H](c2csc3ccccc23)C[C@H](OCc2ccc(CO)cc2)O1 | 31 | . | . | . | .
CC(=O)C1C(N2CC2)CC2C3CCC4=CC(=O)CCC4(C)C3CCC21C (configuration not stated) | -63* | . | . | . | .
COC(=O)c1ccsc1NC(=O)c1ccc2c(c1)OCCO2 | 80 | 1 | -16% | 1 | 55%
Cn1nc(C(C)(C)C)cc1C(=O)NCc1cc(F)cc2c1OCOC2 | -72* | 1 | ? | 21 | ?
COC(=O)C1=C(c2ccccc2OCc2ccccc2)C[C@@H]2CC[C@H]1N2C(=O)NCCc1ccc(F)cc1 | -27 | . | ? | . | 10µM*
Cc1cccc(CN2C(=O)N/C(=C/c3ccc(C)s3)C2=O)c1 | 2 | 23* | 3.3µM* | 47 | .
CCOC(=O)c1ccc(NC(=O)N2CCN(Cc3ccccc3)CC2)cc1 | 48 | 15* | -6% | 7 | ?
NC(N)=Nc1nc(C2COc3ccccc3O2)cs1 (configuration not stated) | -13 | 37* | 0% | 75* | -54%
SMILES | HCMV inh | Cycloheximide cs | Pf growth 96h | Shiga inhibitor | Pf growth 48h
Cc1cc(C)cc(N2C(=O)C3C4C=CC(C4)C3C2=O)c1 (configuration not stated) | -16 | -1 | 68% | -14 | -14%
OCCC1CN(Cc2ccccc2O)CCN1CCCc1ccccc1 (configuration not stated) | 55 | -4 | -10% | -7 | 6.6µM*
COc1ccc(CCNC(=O)C(=O)NCC(c2ccco2)S(=O)(=O)c2cccs2)cc1 (configuration not stated) | -1 | . | . | . | .
COCCCNC(c1ccccc1)c1ccncc1 (configuration not stated) | 9 | -2 | 2.6µM* | -7 | -2%
O=C(NCc1ccncc1)Nc1ccc2c(c1)OCO2 | 28 | 26* | ? | 41* | 57%
CCC(C)C(=O)N[C@@H](c1ccccc1)[C@@H](O)C(=O)O[C@H]1C[C@@]2(O)[C@@H](OC(=O)c3ccccc3)C3[C@](C)(C(=O)[C@H](OC(C)=O)C(=C1C)C2(C)C)[C@@H](O)C[C@H]1OC[C@@]31OC(C)=O (some centres not stated) | 21 | -2 | 0.23µM* | -1 | 0.47µM*
CC(C)(C)c1ccc(/C=N/Nc2ccc(C(=O)O)cc2)cc1 | -76* | 9 | 426% | 24 | 25%
O=S(=O)(Nc1cccc(S(=O)(=O)N2CCCC2)c1)c1ccc(Cl)cc1 | -39 | . | . | . | .
CCOc1cc(/C=N/NC(=O)c2ccc(O)cc2)ccc1Oc1nc(Cl)ncc1F | -71* | 9 | 26% | 5 | ?
Cc1ccc(Cn2c(CO)cnc2SCC(=O)NCc2ccccc2Cl)cc1 | 10 | . | . | . | .
Cc1cc(C)n2nc(SCC(=O)c3c(N)n(CC(C)C)c(=O)n(C)c3=O)nc2n1 | -29 | -6 | ? | -8 | 4.7µM*
COc1ccccc1/C=C1\NC(=S)N(CC2CCCO2)C1=O (configuration not stated) | -25 | 27* | 7% | 40 | .
CC(O)CNCCCCOc1ccc(OCc2ccccc2)cc1 (configuration not stated) | 7 | 24* | ? | 75* | ?
Cc1nn(CC(=O)NCc2cccc(F)c2)c(=O)c2c(C)n(-c3ccc(Cl)cc3)nc12 | -25 | . | . | . | .
COc1ccc(NC(=O)c2c(-c3ccc(C)cc3)nnc3ccccc23)cc1Cl | 0 | . | . | . | .
OC(CNCCc1ccccc1)c1ccccc1 (configuration not stated) | -13 | -2 | 5.9µM* | -20 | 5.9µM*
Cc1cc2c(C)cc(=O)[nH]c2cc1NC(=O)CCl | -25 | -1 | 8.3µM* | -6 | ?
CCc1ccc(NC(=O)CCNS(=O)(=O)c2ccc3c(c2)oc(=O)n3C)cc1 | -5 | . | . | . | .
COc1cc2[nH]c(=S)n(NC(=O)CC(C)C)c(=O)c2cc1OC | 30 | -3 | 10µM* | -4 | 1%
CC(=O)c1ccc(NC(=O)[C@@H]2CCCN2C(=O)OC(C)(C)C)cc1 | 29 | 51* | 62% | 87* | 58%
CN(C)CCn1c2c(c(SCC(=O)Nc3ccc4c(c3)OCCO4)nc1=O)CCC2 | 13 | . | 6% | . | -8%
CCCN(CCC)Cc1cc(=O)oc2cc(C)cc(C)c12 | -13 | . | . | . | .
Nc1c(C(=O)NCCc2ccccc2)c2nc3ccccc3nc2n1CCN1CCOCC1 | -13 | 8 | 2% | 3 | ?
COc1ccc(C(CC(=O)Nc2nccs2)C(C)C)cc1 (configuration not stated) | 27 | -5 | 13µM* | -15 | ?
O=C(Nc1ccc(N2CCOCC2)cc1)Nc1cnsn1 | -24 | 44* | 2% | 34* | 97%
O=[N+]([O-])c1cc(-c2ccc([As](=O)(O)O)cc2)ccc1[As](=O)(O)O | . | -5 | ? | -6 | 8%

Screens: PubChem, National Center for Advancing Translational Sciences (NCATS)
